Assay results reported in article PMC4336329 (PLoS ONE, 2015).
In all, about 310,000 compounds went through this assay and about 14,000 (4.5%) showed an effect of 50% or more. The effect is printed as a negative number. Only a selection was taken, and strong results are over-represented in it overall.

target: human ether-à-go-go-related gene (hERG) potassium channel (human, UniProt Q12809); assay: primary screen, population patch clamp on CHO cells stably expressing hERG; higher = less effect of the substance
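Also: peak tail current of the secondary pulse compared with the same well before compound.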

human ether-à-go-go-related gene (hERG) potassium channel, sequence (Q12809 whole entry, looked up): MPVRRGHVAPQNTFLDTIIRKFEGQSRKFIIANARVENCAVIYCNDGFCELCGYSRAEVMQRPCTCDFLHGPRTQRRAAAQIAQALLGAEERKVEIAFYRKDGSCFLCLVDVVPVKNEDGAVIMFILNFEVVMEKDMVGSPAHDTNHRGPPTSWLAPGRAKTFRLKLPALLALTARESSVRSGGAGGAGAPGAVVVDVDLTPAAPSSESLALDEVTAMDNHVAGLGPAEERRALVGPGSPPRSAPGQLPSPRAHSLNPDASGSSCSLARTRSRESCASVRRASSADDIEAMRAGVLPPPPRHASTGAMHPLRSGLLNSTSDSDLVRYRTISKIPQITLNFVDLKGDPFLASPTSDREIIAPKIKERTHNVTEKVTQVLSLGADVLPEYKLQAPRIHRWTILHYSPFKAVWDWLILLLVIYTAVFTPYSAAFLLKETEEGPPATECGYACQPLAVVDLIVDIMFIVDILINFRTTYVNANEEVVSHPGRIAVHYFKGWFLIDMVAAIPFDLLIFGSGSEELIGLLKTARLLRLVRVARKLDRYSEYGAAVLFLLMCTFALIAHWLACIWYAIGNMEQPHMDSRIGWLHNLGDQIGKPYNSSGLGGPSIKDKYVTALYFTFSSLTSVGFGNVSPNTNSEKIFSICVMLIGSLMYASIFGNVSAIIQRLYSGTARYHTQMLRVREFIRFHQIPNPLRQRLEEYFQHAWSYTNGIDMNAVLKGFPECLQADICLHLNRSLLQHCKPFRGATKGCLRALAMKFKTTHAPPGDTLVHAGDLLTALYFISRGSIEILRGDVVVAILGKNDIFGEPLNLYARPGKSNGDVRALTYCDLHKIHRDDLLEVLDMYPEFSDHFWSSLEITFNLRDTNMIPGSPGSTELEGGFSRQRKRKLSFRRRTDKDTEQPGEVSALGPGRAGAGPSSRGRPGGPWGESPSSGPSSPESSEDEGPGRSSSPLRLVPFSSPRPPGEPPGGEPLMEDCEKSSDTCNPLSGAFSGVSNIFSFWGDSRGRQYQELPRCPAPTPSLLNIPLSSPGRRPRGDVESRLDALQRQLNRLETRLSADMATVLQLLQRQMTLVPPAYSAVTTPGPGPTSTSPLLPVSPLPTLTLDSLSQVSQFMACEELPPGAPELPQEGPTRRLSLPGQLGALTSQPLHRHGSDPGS

Going from Cc1ccc(NC(=O)CSCC(=O)N2c3ccccc3CCc3ccccc32)cc1 to CC(=O)Nc1ccccc1C(=O)N1CCN(Cc2ccccc2)CC1, the “hERG current change (%, negative = inhibition) at 10uM” value falls from 7.66% to 5.02%.

First: O=c1[nH]c(=O)n(Cc2ccco2)c(O)c1C=NCc1ccco1
Second: CCOC(=O)C1C(=O)NC(N2CCN(c3ccccc3)CC2)=NC1c1ccco1 (stereo not drawn)
The “hERG current change (%, negative = inhibition) at 10uM” value of the first is higher: 3.46% for the first, -5.81% for the second.

Compared with Cc1nnc(NC(=O)CSc2nnc(-c3ccc(S(=O)(=O)N4CCCC4)cc3)n2C)s1, COCc1ccc(CN2CCCC(C(=O)Nc3ccc(-c4cccc(OC)c4)cc3)C2)o1 (stereo not drawn) is higher in “hERG current change (%, negative = inhibition) at 10uM” value: -3.39% for the first, -0.711% for the second.

Compared with C/C(=N\NC(=O)C1CC1)c1ccc(OC(F)F)cc1, CC(=O)c1ccc(OCc2cc(C(=O)NC3CCCCC3)no2)cc1 is lower in “hERG current change (%, negative = inhibition) at 10uM” value: 9.94% for the first, 5.17% for the second.

First: CCOc1ccc(NC(=O)CSCC(=O)O)cc1
Second: O=C(Nc1ccc(Br)cc1)c1cnccn1
The “hERG current change (%, negative = inhibition) at 10uM” value of the first is higher: 1.8% for the first, -2.9% for the second.

First: Oc1ccc(/C(Cc2ccccn2)=N\Nc2ccccc2)c(O)c1
Second: c1ccc(-c2ccc(SCc3cccnc3)nn2)nc1
The “hERG current change (%, negative = inhibition) at 10uM” value of the first is lower: 8.76% for the first, 8.9% for the second.

Going from O=C(NC1Cc2ccccc2C1)c1cc(COc2ccc(F)cc2Cl)on1 to O=C(NC1CCc2ccccc21)c1cc(COc2ccc(F)cc2F)on1 (stereo not drawn), the “hERG current change (%, negative = inhibition) at 10uM” value rises from 13.3% to 16.5%.

Going from O=C(NC1CCN(Cc2ccccc2)C1)c1cc(COc2ccc(F)cc2F)on1 (stereo not drawn) to Cc1ccc(C)c(OCc2cc(C(=O)NC3CCN(Cc4ccccc4)CC3)no2)c1, the “hERG current change (%, negative = inhibition) at 10uM” value rises from -64.2% to -41.1%.

Compared with CC(=O)c1cccc(OCc2cc(C(=O)NC3CCN(Cc4ccccc4)CC3)no2)c1, COc1cccc(CC(=O)NC2CCCN(Cc3ccccc3F)C2)c1 (stereo not drawn) is higher in “hERG current change (%, negative = inhibition) at 10uM” value: -62.9% for the first, -5.72% for the second.

Compared with COC(=O)CCCC1=CC2=CC(=O)C(C)(OC(=O)c3cnc4ccccc4n3)C(=O)C2=CO1 (stereo not drawn), COc1cccc(CNC(=O)CCC2CCCN(C(=O)c3ccoc3C)C2)c1 (stereo not drawn) is lower in “hERG current change (%, negative = inhibition) at 10uM” value: 7.07% for the first, 5.6% for the second.

Going from CCN(CC1CCCN(CCc2cccc(OC)c2)C1)C(=O)c1ccoc1 (stereo not drawn) to CCN(CC1CCCN(CCc2cccc(OC)c2)C1)C(=O)c1ccoc1C (stereo not drawn), the “hERG current change (%, negative = inhibition) at 10uM” value rises from -70.7% to -62.8%.

Going from CCN(CC1CCCN(CCc2cccc(OC)c2)C1)C(=O)c1ccc(COC)o1 (stereo not drawn) to CCN(CC1CCCN(CCc2cccc(OC)c2)C1)C(=O)C=C(C)C (stereo not drawn), the “hERG current change (%, negative = inhibition) at 10uM” value rises from -71% to -61.1%.

Compared with COc1cccc(CCC(=O)N(C)C2CCCN(Cc3ccccc3F)C2)c1 (stereo not drawn), CCN(CC)C(=O)C1CCCN(Cc2cccc(Oc3ccccc3)c2)C1 (stereo not drawn) is lower in “hERG current change (%, negative = inhibition) at 10uM” value: -0.453% for the first, -19.6% for the second.

Compared with COc1cccc(CNC(=O)CCC2CCCN(C(=O)c3ccoc3)C2)c1 (stereo not drawn), O=C(c1cccc(Cl)c1)N1CCN(c2ccc(N3CCOCC3)nn2)CC1 is lower in “hERG current change (%, negative = inhibition) at 10uM” value: 24.9% for the first, -34.8% for the second.

Going from O=C(COC(=O)CCNS(=O)(=O)c1cccs1)Nc1cc(C(F)(F)F)ccc1Cl to Br.C=CCn1c(=N)n(CC(=O)c2ccc(Br)s2)c2ccccc21, the “hERG current change (%, negative = inhibition) at 10uM” value falls from -26.1% to -58.6%.

Compared with Cc1ccc(/C=C/C(=O)O)cc1S(=O)(=O)N(CCO)CCO, Br.CCCCn1c(=N)n(CC(=O)O)c2ccccc21 is higher in “hERG current change (%, negative = inhibition) at 10uM” value: 8.09% for the first, 22.4% for the second.

Compared with Cc1sc2ncnc(Sc3nnnn3-c3ccc(Cl)cc3)c2c1C, COc1ccc(-c2n[nH]c(=S)n2-c2ccc(C)cc2)cc1 is lower in “hERG current change (%, negative = inhibition) at 10uM” value: 11.2% for the first, 8.3% for the second.

Compared with Nc1nccnc1C(=O)OCC(=O)c1ccc[nH]1, CC(=O)c1ccc(Oc2ncnc(N)c2[N+](=O)[O-])cc1 is higher in “hERG current change (%, negative = inhibition) at 10uM” value: -0.119% for the first, 12.4% for the second.

Compared with COc1ccc(CCn2c(=S)[nH]c3ccc(N4CCOCC4)cc3c2=O)cc1OC, COc1ccc(-c2nc(CS(=O)CC(=O)NC3CCC(C)CC3)c(C)o2)cc1OC (stereo not drawn) is lower in “hERG current change (%, negative = inhibition) at 10uM” value: 10.2% for the first, -34.6% for the second.

Going from Br.CCN(CC)CCn1c(=N)n(CC(=O)c2ccc(Br)s2)c2ccccc21 to Br.CCn1c(=N)n(CC(=O)c2ccc(Br)s2)c2ccccc21, the “hERG current change (%, negative = inhibition) at 10uM” value rises from -76.9% to -69.3%.

First: Br.CCn1c(=N)n(CC(=O)C23CC4CC(CC(C4)C2)C3)c2ccccc21
Second: Br.CCCCn1c(=N)n(CC(=O)C(C)(C)C)c2ccccc21
The “hERG current change (%, negative = inhibition) at 10uM” value of the first is higher: -32.3% for the first, -55% for the second.

Going from C=CCn1c(=N)n(CC(=O)c2ccc(Br)cc2)c2ccccc21 to Br.C=CCn1c(=N)n(CC(=O)c2ccccc2)c2ccccc21, the “hERG current change (%, negative = inhibition) at 10uM” value rises from -43.5% to -23.9%.

In the case of Br.Cn1c(=N)n(CC(=O)c2ccc(Br)s2)c2ccccc21, the “hERG current change (%, negative = inhibition) at 10uM” value is reported as -6.86%.
